From PubChem
The list is not random: actives were taken first. Their share in the collection is about 8.2%.
KB-V1 MDR tox: KB-V1 MDR subline cytotoxicity. KB-V1 MDR cells viability, CellTiter-Glo, 72 h. Potency, µM (doses to about 46.1 µM), actives largely listed as cytotoxic. 400,000 compounds, 3.4% hits; also: % is scaled to controls: 0 for no effect and ±100 for the full control effect; nearly all actives have a fitted effect of over 60% in size
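Cytotoxicity toward P-gp-expressing KB-V1 cells was determined as loss of CellTiter-Glo luminescence after 72 h at 37 degrees C. Compounds were tested in quantitative HTS format across a concentration range, with curves fitted to normalized data.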
SW480 rereplic: inducers of DNA re-replication in SW480 colon cancer cells | SW480 DNA re-replication, Hoechst DNA content imaging, 48 h | Potency, µM (top dose mostly 46.1 µM), for the others: at the highest dose re-replication activation, hits mostly activators | 340,000 compounds, 1.8% hits; also: % of control where 0% means no effect; nearly all actives have a fitted effect of over 55% in size
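250 cells/well; 23 nL cpd via pin tool; 48 hr, 37 C, 5% CO2; Hoechst 40 min; imager read of total nuclear intensity, ex 405/em 500-530 nm.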
KB-3-1 cytotox: kills parental KB-3-1 adenocarcinoma cells; KB-3-1 viability, CellTiter-Glo ATP luminescence, 72 h; Potency, µM (top dose mostly 46.1 µM), hits mostly cytotoxic; 400,000 compounds, 1.4% hits; AID 1347075; also: % is scaled to controls: 0 for no effect and ±100 for the full control effect; nearly all actives have a fitted effect of over 60% in size
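Cells are dispensed, compounds pinned in, plates held at 37 °C for 72 h, then CellTiter-Glo is added and luminescence read after 10 minutes. Cell line: parental KB-3-1 in phenol-red-free DMEM, 10% FBS.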
MCF10A rereplic: DNA re-replication induction in MCF 10a cells; MCF 10A DNA re-replication, Hoechst nuclear intensity, 48 h; Potency, µM (top dose mostly 46.1 µM), for the others: top-dose activity, positive = re-replication, most hits filed as activators; 350,000 compounds, 2.9% hits; also: % of control where 0% means no effect; nearly all actives have a fitted effect of over 50% in size
ELG1 repair inh: inhibitors of ELG1-dependent DNA repair in HEK293T cells | HEK293T ELG1-luciferase reporter, luminescence, 16 h; DNA damage induced by 5-fluorouridine | Potency, µM (doses to about 46.1 µM), for inactives: at the top dose activity change, negative = inhibition, most hits filed as inhibitors | 330,000 compounds, 2.3% hits | AID 504467; also: % is scaled to controls: 0 for no effect and ±100 for the full control effect; nearly all actives have a fitted effect of over 55% in size
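Luminescence from the luciferase reporter, measured 30 min after ONE-Glo reagent at room temperature, was the read-out. Beforehand, 2,000 cells per well were exposed for 16 hr at 37 °C to 5-fluorouridine together with compound or vehicle.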
Active calls of the source: *; i = inactive; u = inconclusive; x = not tested or not shown. Calls follow the shape of the dose curve; as a rule, active = well fitted curve in the direction sought with a large enough effect; inconclusive = small, poorly fitted or top-dose-only effect, or another doubt; inactive = no such curve, though single readings can be large; an effect the other way counts as inactive or inconclusive. Potency is read from the fitted curve at half-maximal effect.

SMILES	KB-V1 MDR tox	SW480 rereplic	KB-3-1 cytotox	MCF10A rereplic	ELG1 repair inh
COC(=O)c1[nH]c2cc(OC)ccc2c1NC(=O)CN1CCN(c2cccc(C)c2)C(C)C1 (centres undefined)	21µM*	15%	u	u	u
CCn1cc(C(=O)NCc2ccncc2)c(=O)c2cc(F)c(N3CCN(C(=O)c4ccco4)CC3)cc21	i	-5%	i	u	u
COCCn1c(-c2ccc(OC)cc2)cnc1SCC(=O)Nc1cccc2ccccc12	7.3µM*	4%	i	0%	u
CCN(C(=O)CSc1nc2ccccc2[nH]1)c1ccccc1	i	x	i	x	x
COC(=O)c1sc(C(F)(F)F)c(-c2ccccc2)c1S(=O)(=O)N1CCOCC1	i	-13%	i	1%	x
O=C(Cn1cc[n+](Cc2ccccc2)c1)c1ccc([N+](=O)[O-])cc1	i	2%	u	1%	15µM*
CC(C)OCCCNC(=S)N1CCC(C(=O)c2ccc(Cl)cc2)CC1	8.2µM*	0%	i	u	u
O=S(=O)(c1ccc(Cl)c(NC(=S)N/N=C/c2c(F)cccc2F)c1)N1CCOCC1	i	u	i	u	u
Cn1ncc(Cl)c1C(=O)Nc1nc2ccc(Cl)cc2s1	i	-2%	i	7%	u
COCCNc1oc(/C=C/c2ccccc2)nc1C#N	i	1%	i	15%	u
CCCn1c(SCC(=O)N(C)C2CCS(=O)(=O)C2)nc2sc3c(c2c1=O)CCC3 (centres undefined)	23µM*	18µM*	i	11%	-21%
FC(F)(F)c1nc2ccccc2n2c(-c3ccc(Cl)cc3)nnc12	5.8µM*	26%	4.6µM*	13µM*	u
Cc1nc2ccc(NC(=O)COc3ccccc3F)cc2s1	u	-13%	i	5%	u
O=C(NNc1ccccc1)c1ccc(Cl)c(Cl)c1	18µM*	1%	i	u	x
O=C(NCc1ccco1)C1CCN(c2nnc(-n3cccc3)s2)CC1	i	-2%	i	8%	u
CC1(C)N=C(SCC(=O)Nc2ccc(Cl)cc2Cl)C(c2ccccc2)=N1	21µM*	3%	i	u	-27%
COc1cccc(CNCc2cccc(OC)c2O)c1O	18µM*	-2%	i	-1%	x
COc1ncccc1-c1cc2nc(NCCNC(C)=O)n(C)c(=O)c2s1	i	x	i	x	x
Cc1ccc(CCC(=O)Nc2ncc(Cc3cccc(Cl)c3Cl)s2)o1	0.52µM*	1.2µM*	0.12µM*	u	8%
CCOC(=O)c1c(SC)n(-c2ccccc2)c(=S)n(-c2ccccc2)c1=O	i	-7%	i	8%	14%
Cc1ccc(-n2ncc(C(=O)Nc3cc(Cl)cc(Cl)c3)c2C2CCNCC2)cc1C	i	4.6µM*	i	u	u
CCCCn1c(SCC(=O)NCc2ccco2)nc2ccc(N3CCOCC3)cc2c1=O	2.1µM*	1%	i	u	-28%
CCOC(=O)c1[nH]c2ccc(OC)cc2c1NC(C)=O	i	-6%	i	-8%	-4%
CCCCOc1ccc(C(=O)NCC(=O)NCc2ccccn2)cc1	u	u	0.52µM*	57%	26%
CCOc1ccc(/C=N/NC(=O)c2nnn(-c3nonc3N)c2CN2CCC(C)CC2)cc1	i	-2%	i	-1%	-27%
SMILES	KB-V1 MDR tox	SW480 rereplic	KB-3-1 cytotox	MCF10A rereplic	ELG1 repair inh
Cc1cccc(N2CCN(C(=O)c3ccc4nccnc4c3)CC2C)c1 (centres undefined)	i	-1%	i	6%	-2%
Cc1ccc(-c2nc3cc(NS(=O)(=O)c4ccc(C)cc4)ccc3o2)cc1	i	u	i	u	-1%
O=C(NC1CCCCC1)N1CCCCCC1	i	-7%	i	-3%	20%
O=C(N/N=C/c1ccc2c(c1)OCO2)c1ccc(COc2cccc3cccnc23)cc1	i	1%	i	u	18µM*
COCCN(C(=O)C1CC(=O)N(Cc2ccccc2)C1)c1nc(-c2ccc([N+](=O)[O-])cc2)cs1 (centres undefined)	i	-3%	u	24%	u
Cc1ccccc1NS(=O)(=O)c1ccc(S(=O)(=O)N2CCCC2)cc1	i	x	i	x	x
COc1ccc(C2(O)CCN(Cc3nnnn3Cc3ccc(C)cc3)CC2)cc1	i	u	i	21µM*	-17%
O=C(Nc1nc2nc(-c3ccccc3)cc(-c3ccccc3)n2n1)c1ccco1	i	0%	u	-2%	8.2µM*
